The values below come from PubChem BioAssay.

The source made the active and inactive calls.

The nature of experiment [1]: small molecules captured by biotinylated probe aFSTL3 – biochemical, small-molecule microarray, fluorescence 635/667, stem cell growth factor project, primary screen (AID 1064).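 Further: measures binding of the biotinylated anti-FSTL3 antibody to printed compounds.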 To be noted: higher = more signal.
Experiment [2] in a line: binders from COS7 lysate, DM2A8 probe, primary screen, torsin A project, cell lysate, small-molecule microarray, fluorescence 635/667 (AID 1065). Particulars: higher = more signal, COS7 lysate expressing mutant human TOR1A.
Experiment [3] can be described thus: small molecules captured by biotinylated probe aFGF2 – biochemical, small-molecule microarray, fluorescence 635/667, stem cell growth factor project, primary screen (AID 1067).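 Further: measures binding of biotinylated aFGF2 protein to printed compounds on slides; z-score merges feature fluorescence and signal-to-noise across triplicate slides.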 To be noted: higher = more signal.
Experiment [4] in a line: small molecules captured by biotinylated probe aFGF10 – biochemical, small-molecule microarray, fluorescence 635/667, stem cell growth factor project, primary screen (AID 1071).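 Further: score merges 667 nm spot intensity and signal to noise from triplicate slides.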 Particulars: higher = more signal.
Experiment [5] has as its target Neurogenic locus notch homolog protein 2 (Homo sapiens) (UniProt Q04721). The experiment is described as follows: small molecules binding Notch2 protein – biochemical, small-molecule microarray, 635 nm fluorescence, stem cell growth factors, primary screen (AID 1073). Particulars: higher = more signal.
Experiment [6] concerns the target Pro-neuregulin-1, membrane-bound isoform (Homo sapiens) (UniProt Q02297). As to the kind of experiment: small molecules binding neuregulin-1 protein – biochemical, small-molecule microarray, fluorescence 635/667, psychiatric disease protein project, primary screen (AID 1075).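 Further: score combines 667 nm spot fluorescence with signal to noise.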 To be noted: NRG1 binding, 635 nm fluorescence, higher = more signal.
The subject of experiment [7] is Neuregulin-1 EGF-like domain. The experiment is described as follows: small molecules binding NRG1 EGF domain – biochemical, small-molecule microarray, 635 nm fluorescence, primary screen (AID 1081).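 Further: binding of the protein to compounds printed on small-molecule microarray slides.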 Particulars: higher = more signal.
The nature of experiment [8]: FRG1 expression reporter modulators in myotubes – cell-based, C2C12 myotubes, firefly/Renilla luciferase, luminescence, FRG1 inhibition for FSHD, primary screen (AID 1084). Particulars: FRG1 promoter luciferase, higher = more signal, called active from +8 up or from −8 down.
Experiment [9] in a line: small molecules captured by biotinylated probe aFST – biochemical, small-molecule microarray, fluorescence 635/667, stem cell growth factor project, primary screen (AID 1086).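 Further: score merges 667 nm fluorescence with signal-to-noise of each printed compound spot.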 Particulars: higher = more signal.
Experiment [10] is described as follows: binders of probe aHhip on microarray, primary screen, stem cell growth factor project, biochemical, small-molecule microarray, fluorescence 635/667 (AID 1087).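 Further: score merges spot fluorescence at 667nm with spot signal to noise ratio.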 To be noted: higher = more signal.
The subject of experiment [11] is PRMT1 (protein arginine N-methyltransferase 1). As to the kind of experiment: small molecules binding arginine methyltransferase PRMT1 – biochemical, small-molecule microarray, 635 nm fluorescence, primary screen (AID 1088).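 Further: binding of Prmt1 protein to compounds spotted on small-molecule microarray slides.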 Particulars: higher = more signal.
A short description of experiment [12]: growth effects on S. cerevisiae YJM789 – YJM789 clinical isolate, OD600, 24 h, basal, primary screen (AID 1089).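 Further: growth of clinical yeast isolate S. cerevisiae YJM 789 seeded 1000 cells per well; test concentration not given here.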 Particulars: higher = more signal, called active from +8 up or from −8 down.
The nature of experiment [13]: S. pombe growth modifiers, basal conditions – strain 972, OD600, 24 h, no modulator, primary screen (AID 1090).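 Further: basal condition with compound alone and no growth modifier present; test concentration not given here.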 Particulars: S. pombe 972 growth, higher = more signal, called active from +8 up or from −8 down.
Experiment [14] in a line: budding yeast growth modifiers under rapamycin – strain BY4716, OD600, 96 h, primary screen (AID 1091). Further: test concentration not given here. Particulars: S. cerevisiae BY4716 + rapamycin, higher = more signal, called active from +8 up or from −8 down.
The target of experiment [15] is Torsin-1A-interacting protein 2 (Homo sapiens) (UniProt Q8NFQ8). The experiment is described as follows: small molecules binding lysate-expressed LULL1 – cell lysate, human LULL1 lysate, 635/667 nm fluorescence, primary screen (AID 1092).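 Further: probe is lysate of COS7 cells overexpressing human LULL1; score merges per-feature 667 nm fluorescence with signal-to-noise.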 To be noted: small-molecule microarray, hLULL1 lysate binding, 635 nm fluorescence; higher = more signal.
Experiment [16] in a line: optical density change of DRC41 E. coli – strain DRC41, OD650, 24 h, E. coli filamentation project, primary screen (AID 1093).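 Further: MC1000 strain lacking acrAB efflux and sulA so SOS filamentation is blocked; test concentration not given here.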 To be noted: E. coli DRC41 growth, higher = more signal, called active from +8 up or from −8 down.
The nature of experiment [17]: probe aLefty2 binding to arrayed compounds – biochemical, biotinylated probe, 635/667 nm fluorescence, primary screen (AID 1094).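 Further: score merges spot fluorescence near 667 nm with spot signal-to-noise ratio.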 Particulars: small-molecule microarray, higher = more signal.
For experiment [18], the system named is Noggin (protein binding on small-molecule microarray). As to the kind of experiment: small molecules binding Noggin protein – biochemical, 635/667 nm fluorescence, primary screen (AID 1095).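 Further: score merges 667 nm feature fluorescence with signal to noise over triplicate slides.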 To be noted: 635 nm fluorescence, higher = more signal.
For experiment [19], the target named is Neurogenic locus notch homolog protein 3 (Homo sapiens) (UniProt Q9UM47). As to the kind of experiment: small molecules binding NOTCH3 protein – biochemical, 635/667 nm fluorescence, primary screen (AID 1096). To be noted: small-molecule microarray, 635 nm fluorescence, higher = more signal.
A short description of experiment [20]: probe aEGFR binding to arrayed compounds – biochemical, biotinylated probe, 635/667 nm fluorescence, primary screen (AID 1097).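 Further: probe is a biotinylated anti-EGFR antibody binding compounds printed on slides; score combines fluorescence near 667 nm and signal to noise of each spot.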 To be noted: small-molecule microarray, higher = more signal.

Chain of Torsin-1A-interacting protein 2 (Homo sapiens) (Q8NFQ8 whole entry, looked up): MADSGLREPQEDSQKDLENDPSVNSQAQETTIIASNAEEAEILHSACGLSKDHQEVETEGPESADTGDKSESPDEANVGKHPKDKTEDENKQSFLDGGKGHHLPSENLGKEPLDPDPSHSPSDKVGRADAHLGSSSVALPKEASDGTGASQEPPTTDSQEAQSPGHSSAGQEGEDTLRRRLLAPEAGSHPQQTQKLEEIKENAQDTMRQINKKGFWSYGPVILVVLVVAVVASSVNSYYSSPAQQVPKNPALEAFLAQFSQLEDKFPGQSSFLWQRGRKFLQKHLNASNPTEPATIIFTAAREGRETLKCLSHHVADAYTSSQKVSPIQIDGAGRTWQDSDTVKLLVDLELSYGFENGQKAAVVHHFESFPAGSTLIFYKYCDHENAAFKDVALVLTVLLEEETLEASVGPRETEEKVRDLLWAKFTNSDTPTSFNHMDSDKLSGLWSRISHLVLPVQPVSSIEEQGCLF
Chain of Pro-neuregulin-1, membrane-bound isoform (Homo sapiens) (Q02297 whole entry, looked up, the tested form may be a part, canonical isoform): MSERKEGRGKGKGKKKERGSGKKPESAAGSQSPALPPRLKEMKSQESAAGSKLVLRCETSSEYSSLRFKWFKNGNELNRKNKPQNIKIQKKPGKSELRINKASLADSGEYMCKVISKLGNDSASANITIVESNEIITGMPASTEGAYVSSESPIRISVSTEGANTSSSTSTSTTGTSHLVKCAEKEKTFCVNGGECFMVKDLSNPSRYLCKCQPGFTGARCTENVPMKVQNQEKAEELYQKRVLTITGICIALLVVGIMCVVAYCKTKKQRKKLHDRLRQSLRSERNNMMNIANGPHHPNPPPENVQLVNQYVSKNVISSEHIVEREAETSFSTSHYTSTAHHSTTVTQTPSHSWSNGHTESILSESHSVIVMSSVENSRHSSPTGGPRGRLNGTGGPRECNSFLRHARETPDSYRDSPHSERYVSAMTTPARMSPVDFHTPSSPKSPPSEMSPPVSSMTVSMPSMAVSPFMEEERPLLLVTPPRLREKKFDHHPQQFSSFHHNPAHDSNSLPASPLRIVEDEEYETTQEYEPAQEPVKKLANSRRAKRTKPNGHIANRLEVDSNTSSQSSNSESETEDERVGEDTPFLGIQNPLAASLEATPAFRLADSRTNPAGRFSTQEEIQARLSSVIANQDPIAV
Chain of Neurogenic locus notch homolog protein 3 (Homo sapiens) (Q9UM47 whole entry, looked up): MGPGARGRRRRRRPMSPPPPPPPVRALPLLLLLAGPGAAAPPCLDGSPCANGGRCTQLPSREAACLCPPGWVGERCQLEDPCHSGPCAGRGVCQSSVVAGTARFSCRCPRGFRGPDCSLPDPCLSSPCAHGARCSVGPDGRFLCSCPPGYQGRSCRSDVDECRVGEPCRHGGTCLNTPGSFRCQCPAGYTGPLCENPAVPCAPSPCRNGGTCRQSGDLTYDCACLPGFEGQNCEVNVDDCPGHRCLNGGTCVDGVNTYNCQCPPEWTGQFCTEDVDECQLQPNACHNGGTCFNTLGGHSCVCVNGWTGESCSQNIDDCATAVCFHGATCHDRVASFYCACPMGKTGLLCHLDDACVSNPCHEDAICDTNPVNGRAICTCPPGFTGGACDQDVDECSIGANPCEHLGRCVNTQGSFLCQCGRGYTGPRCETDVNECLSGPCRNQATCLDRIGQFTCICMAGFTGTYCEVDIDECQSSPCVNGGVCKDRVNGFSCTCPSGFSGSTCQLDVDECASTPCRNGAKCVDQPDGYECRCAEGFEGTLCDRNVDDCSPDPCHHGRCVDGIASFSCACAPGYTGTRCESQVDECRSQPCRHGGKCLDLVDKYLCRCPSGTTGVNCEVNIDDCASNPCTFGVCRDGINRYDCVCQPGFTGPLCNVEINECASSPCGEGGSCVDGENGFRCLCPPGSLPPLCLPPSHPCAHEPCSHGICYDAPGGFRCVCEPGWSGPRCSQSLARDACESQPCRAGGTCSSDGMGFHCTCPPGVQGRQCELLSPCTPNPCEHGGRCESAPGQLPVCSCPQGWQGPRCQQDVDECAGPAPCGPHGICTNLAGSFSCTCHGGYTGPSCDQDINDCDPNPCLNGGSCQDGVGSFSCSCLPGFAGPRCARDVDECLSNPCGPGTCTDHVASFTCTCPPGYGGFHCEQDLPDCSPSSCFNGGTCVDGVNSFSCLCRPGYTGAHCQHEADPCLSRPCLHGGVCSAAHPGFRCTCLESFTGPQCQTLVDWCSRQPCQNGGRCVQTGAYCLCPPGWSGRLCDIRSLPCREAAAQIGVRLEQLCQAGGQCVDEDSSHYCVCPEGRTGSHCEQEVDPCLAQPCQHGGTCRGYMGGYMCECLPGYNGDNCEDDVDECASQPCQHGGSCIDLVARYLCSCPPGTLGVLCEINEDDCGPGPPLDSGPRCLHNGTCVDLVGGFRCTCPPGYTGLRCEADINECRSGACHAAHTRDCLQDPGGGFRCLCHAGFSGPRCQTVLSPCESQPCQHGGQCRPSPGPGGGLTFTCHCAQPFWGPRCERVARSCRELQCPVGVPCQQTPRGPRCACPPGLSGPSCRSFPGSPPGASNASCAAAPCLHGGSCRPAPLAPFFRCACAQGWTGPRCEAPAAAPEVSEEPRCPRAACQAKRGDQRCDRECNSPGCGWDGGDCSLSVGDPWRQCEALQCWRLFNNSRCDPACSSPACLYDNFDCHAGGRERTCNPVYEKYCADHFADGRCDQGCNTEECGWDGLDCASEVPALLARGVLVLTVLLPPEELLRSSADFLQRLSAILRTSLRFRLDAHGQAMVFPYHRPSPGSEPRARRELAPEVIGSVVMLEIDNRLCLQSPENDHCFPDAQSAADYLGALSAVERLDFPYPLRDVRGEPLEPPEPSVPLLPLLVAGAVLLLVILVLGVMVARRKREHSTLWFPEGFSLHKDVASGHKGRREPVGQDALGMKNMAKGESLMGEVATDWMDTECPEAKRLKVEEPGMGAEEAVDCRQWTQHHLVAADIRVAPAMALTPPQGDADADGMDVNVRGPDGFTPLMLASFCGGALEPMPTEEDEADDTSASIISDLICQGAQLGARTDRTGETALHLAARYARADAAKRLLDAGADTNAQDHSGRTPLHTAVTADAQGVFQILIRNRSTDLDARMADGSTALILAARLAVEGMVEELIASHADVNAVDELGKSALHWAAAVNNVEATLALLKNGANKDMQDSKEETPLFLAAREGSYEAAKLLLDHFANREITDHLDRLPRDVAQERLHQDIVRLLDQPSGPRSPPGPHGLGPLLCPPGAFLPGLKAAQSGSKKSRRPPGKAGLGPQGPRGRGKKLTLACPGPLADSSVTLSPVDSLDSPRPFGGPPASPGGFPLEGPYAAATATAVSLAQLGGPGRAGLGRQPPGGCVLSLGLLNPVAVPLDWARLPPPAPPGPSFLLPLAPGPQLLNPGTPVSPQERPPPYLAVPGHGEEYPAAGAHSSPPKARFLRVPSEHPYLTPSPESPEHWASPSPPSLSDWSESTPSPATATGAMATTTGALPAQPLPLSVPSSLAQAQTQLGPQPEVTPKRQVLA

Consider `CC(C)C[C@@H]1NC(=O)[C@@H]2C[C@H](C(=O)NCc3ccc(F)cc3)[C@H](c3cccc(OCCO)c3)N2C1=O`, for which the composite z-score in experiment [1] was 0.0163; in [2] it was 0.297; in experiment [3] it was -0.0861; in experiment [4] it was 0.362; in [5] it was -0.575; in experiment [6], -0.0212. Moreover, the composite z-score was 1.32 in experiment [7]; -0.405 in experiment [9]; -0.236 in experiment [10]; 1.38 in experiment [11]; 2.14 in experiment [15]; -0.0674 in experiment [17]. The composite z-score in experiment [18] was 0.572; in [19], 0.552; in experiment [20], -0.147. For the same compound, the z-score is -0.148 (inactive) in [8]; -1.84 (inactive) in experiment [12]; -0.161 (inactive) in experiment [13]; -0.425 (inactive) in experiment [14]; 1.64 (inactive) in experiment [16].
Take `CCCC[C@@H]1C[C@H]1[C@@H](NC(=O)c1ccco1)c1ccccc1C(F)(F)F`: the composite z-score is 2.82 in experiment [1]; -0.108 in experiment [2]; 0.806 in [3]; 0.0033 in experiment [4]; 0.967 in experiment [5]; 0.382 in experiment [6]. The composite z-score in experiment [7] is -0.226; in experiment [9], 2.87; in experiment [10], 3.61; in experiment [11], -0.191; in experiment [15], 1.53; in [17] it was 1.36. For the same compound, the composite z-score in [18] was -0.339; in [19], 0.453; in [20], 0.856. Besides, the z-score in [8] is 0.792 (inactive); in experiment [12], 0.493 (inactive); in experiment [13] it was 1.13 (inactive); in experiment [14] it was -0.0491 (inactive); in [16], -0.763 (inactive).
Take `COc1ccc(CCNC(=O)[C@@]2(C)c3ccccc3C(=O)N(C(C)C)[C@H]2c2ccc(CO)cc2)cc1`: the composite z-score was -0.182 in [1]; 0.39 in [2]; 0.0376 in experiment [3]; 0.4 in [4]; 0.246 in experiment [5]; 0.693 in experiment [6]. The composite z-score in [7] was 1.3; in experiment [9], 0.933; in experiment [10], -0.394; in experiment [11], 0.601; in experiment [15] it was 2.15; in experiment [17] it was -0.107. Also, the composite z-score in experiment [18] was 0.456; in [19], -0.399; in [20] it was 0.0117. Further, the z-score is -0.262 (inactive) in experiment [8]; -0.122 (inactive) in [12]; -0.366 (inactive) in experiment [13]; -0.321 (inactive) in [14]; 0.721 (inactive) in experiment [16].
With `O=C1c2ccccc2[C@](Cc2ccccc2I)(C(=O)NCCN2CCOCC2)[C@H](c2ccc(CO)cc2)N1C1CCCCC1`, the composite z-score in experiment [1] is 0.446; in experiment [2] it was 0.473; in [3], -0.0181; in experiment [4], 0.352; in experiment [5], 1.39; in experiment [6], 0.738. The composite z-score in experiment [7] is 1.22; in [9], 1.19; in experiment [10], 0.259; in experiment [11], 1.43; in [15] it was 1.53; in [17], 0.227. Also, the composite z-score in experiment [18] is 1.12; in experiment [19], 1.06; in experiment [20], 0.521. The z-score in experiment [8] was -4.42 (inactive); in [12], -0.139 (inactive); in experiment [13], -0.156 (inactive); in [14], 0.216 (inactive); in experiment [16] it was 1.09 (inactive).
In the case of `CCCC[C@@H]1C[C@H]1[C@@H](NC(=O)c1cccs1)c1ccc(-c2ccccc2)cc1`, the composite z-score was 0.108 in [1]; 0.0945 in experiment [2]; 0.189 in experiment [3]; 0.486 in experiment [4]; 0.146 in experiment [5]; -0.0051 in experiment [6]. The composite z-score in [7] was 0.411; in [9], 0.151; in experiment [10], 0.2; in experiment [11], 0.464; in [15] it was 1.09; in [17], -0.121. In addition, the composite z-score in [18] was 0.692; in experiment [19], 0.428; in [20], -0.0688. Moreover, the z-score in experiment [8] was -0.621 (inactive); in experiment [12] it was 0.227 (inactive); in experiment [13], -3.7 (inactive); in experiment [14] it was -1.24 (inactive); in [16], -0.692 (inactive).
